The panel holds about 79,000 compounds, 15% with a hit somewhere; the sample as a whole holds those more often. A number with no mark means an inactive call. Rule as the data show it: active = growth inhibition above about 70%; inactive = the rest.

The first test in a line: NCI Yeast Anticancer Drug Screen. Data for the bub3 strain (AID 167). The settings on record: S. cerevisiae bub3 mutant strain, at 50.0 µM, hits give high values. Summed up: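 Inhibition values come from growth of compound-treated mutant yeast normalised to vehicle-treated controls.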
Regarding `CCC(Cc1ccccc1)OC(=O)c1ccccc1C(=O)O` (stereo not given), the growth inhibition was -6.85%.
On the same count and under the same terms, in the case of `O=c1[nH]c2cc(Cl)ccc2nc1/C(=N\O)C(O)c1cccc([N+](=O)[O-])c1` (stereo not given) it was -5.1%; in that of `CC(=O)CCCC(=O)O`, 0.45%.
With `O=C(NNc1nc(N2CCOCC2)nc(N2CCOCC2)n1)c1ccccc1`, the growth inhibition was -5.05%.
In the case of `CN(C)CCCc1cccc2[nH]c3c(c12)CN(C)CC3`, the growth inhibition is 7.45%.
The same measure, in the same setting: next, `O=C(c1ccccc1)c1ccccc1NCC(O)COc1cccc2ccccc12` (stereo not given): 5.55%; `CCOC(=O)C1=C(C)N[C@H](c2ccccc2[N+](=O)[O-])N[C@H]1c1ccccc1[N+](=O)[O-]`: 1.45%; `Cc1ccc(N=Cc2ccc(C(N)=S)cc2)cc1`: 18.8%.
The same measure, in the same setting: next, `COC1OC(OC)c2cc([N+](=O)[O-])ccc21` (stereo not given): -11.1%; `CCCC(=O)c1ccc2c(ccc(=O)n2C)c1`: 28.8%.
In the case of `N#Cc1c(N)[n+]([O-])c2c([n+]1[O-])CCCC2`, the growth inhibition is -14.8%.
The same measure, in the same setting: in the case of `Clc1ccc(C2=NCCO2)cc1` it was 4.85%; in that of `Cc1cc(N)c(NC2OC(CO)C(O)C2O)cc1C` (stereo not given), 41.1%.
The same measure, in the same setting: next, `N#CC(C#N)=CNc1cccc(Cl)c1`: -1.05%; `COc1ccc(CC(C)SC(CC(=O)O)C(=O)O)cc1` (stereo not given): 7.95%; `O=C(O)C(O)c1c[nH]c2ccccc12` (stereo not given): -11.4%.
Same read-out and setting: next, `CCc1cccc(C(C)C)c1NC(=O)C(=O)C1C(=O)Nc2ccccc2S1=O` (stereo not given): 2.4%.
With `O=C1N=C2SC(=S)NC(=S)N2NC12c1ccccc1-c1ccccc12`, the growth inhibition was 16.4%.
The same measure, in the same setting: next, `O=C(COc1ccccc1)Nc1ccc(C(=O)O)cc1`: 22.1%.
With `O=S(=O)(O)C(O)C(F)(F)C(F)(F)C(F)(F)F` (stereo not given), the growth inhibition is -30.6%.
Consider `CCN(CC)CCCn1c(-c2ccccc2)ccc1-c1ccccc1`, for which the growth inhibition is 21.4%.
Still for that read-out and setting: in the case of `O=C(CCCCCCCCC(=O)OCC1OC(n2cnc3c(=O)[nH]cnc32)C(O)C1O)OCC1OC(n2cnc3c(=O)[nH]cnc32)C(O)C1O` (stereo not given) it was -22.9%; in that of `C#CCN(CC#C)C(=O)C(=O)c1c[nH]c2ccc(OC)cc12`, 52.4%.
Regarding `COc1ccc2c(c1)CCN1CCc3ccccc3CC21` (stereo not given), the growth inhibition was 53.4%.
The same measure, in the same setting: next, `O=C(CCNC(=O)OCc1ccccc1)NC(Cc1ccccc1)C(=O)OCc1ccccc1` (stereo not given): 2.4%.
The same measure, in the same setting: in the case of `Nc1[nH]n(-c2ccccc2)c(=O)c1/C=N/C(=S)NC1CCCCC1` it was -47.8%; in that of `Fc1cccc(CSc2cnnc(SCc3cccc(F)c3)c2SCc2cccc(F)c2)c1`, -10.8%.
Still for that read-out and setting: next, `CC(C)=Cc1cc(-c2cc(C=C(C)C)[nH]n2)n[nH]1`: -9.2%; `CC(/C=C/c1ccccc1)=N\N=C(C)\C=C\c1ccccc1`: -37.8%.
In the case of `Nc1cccc(CNC(=O)COc2ccc(Cl)cc2C(=O)O)c1`, the growth inhibition was 18.4%.
As for `CC(C)CCc1c(N)nc(N)[nH]c1=O`, the growth inhibition was 1%.
Still for that read-out and setting: in the case of `CN(C)CCC(=O)c1ccc(C(=O)CCN(C)C)cc1` it was -16.2%.
On the same count and under the same terms, in the case of `Clc1ccccc1C1N2CCCCC2[C@@H]2c3[nH]c4ccccc4c3CCN12` (stereo not given in full) it was 12.6%; in that of `N#Cc1c(-c2ccccc2)cc(-c2ccc(N)cc2)[nH]c1=O`, 11.6%; in that of `S=C1Cc2c(-c3ccc(Br)cc3)cc(-c3ccccc3)nc2-c2ccccc2N1`, 22.9%.
Same read-out and setting: in the case of `CSc1nc2nc[nH]c2c(=O)[nH]1` it was -1.85%.
As to `CCC(=O)CCN(CC)CC`, the growth inhibition was -35.3%.
Regarding `CC1(c2nc3ccccc3[nH]2)CCC(C(=O)O)C(C)(C)O1` (stereo not given), the growth inhibition is -19.6%.
Still for that read-out and setting: next, `CCCCCCCCOCCS(=O)(=O)O`: -10.8%.
Still for that read-out and setting: in the case of `COc1ccc(/C=C2\CCCC(C(NO)c3ccc(OC)cc3)C2=NO)cc1` (stereo not given) it was 22.8%.

A further test in a line: NCI Yeast Anticancer Drug Screen. Data for the mlh1 rad18 strain (AID 175). The settings on record: S. cerevisiae mlh1 rad18 strain growth inhibition; at 50.0 µM; hits give high values. Summed up: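 In this whole-cell yeast screen, a strain with altered DNA damage repair is challenged with compound, and its growth is measured against matched vehicle-treated controls.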
For the compound `CCC(Cc1ccccc1)OC(=O)c1ccccc1C(=O)O` (stereo not given), the growth inhibition was 1.9%.
On the same count and under the same terms, next, `O=c1[nH]c2cc(Cl)ccc2nc1/C(=N\O)C(O)c1cccc([N+](=O)[O-])c1` (stereo not given): -13.2%.
Still for that read-out and setting: next, `CC(=O)CCCC(=O)O`: 10.2%; `O=C(NNc1nc(N2CCOCC2)nc(N2CCOCC2)n1)c1ccccc1`: -4.3%; `CN(C)CCCc1cccc2[nH]c3c(c12)CN(C)CC3`: -26%.
On to `O=C(c1ccccc1)c1ccccc1NCC(O)COc1cccc2ccccc12` (stereo not given), for which the growth inhibition is -4.2%.
On the same count and under the same terms, next, `CCOC(=O)C1=C(C)N[C@H](c2ccccc2[N+](=O)[O-])N[C@H]1c1ccccc1[N+](=O)[O-]`: 9.25%; `Cc1ccc(N=Cc2ccc(C(N)=S)cc2)cc1`: 24%.
For the compound `COC1OC(OC)c2cc([N+](=O)[O-])ccc21` (stereo not given), the growth inhibition is 50.2%.
On the same count and under the same terms, next, `CCCC(=O)c1ccc2c(ccc(=O)n2C)c1`: 15.9%; `N#Cc1c(N)[n+]([O-])c2c([n+]1[O-])CCCC2`: -3.35%; `Clc1ccc(C2=NCCO2)cc1`: -26.3%.
On the same count and under the same terms, in the case of `Cc1cc(N)c(NC2OC(CO)C(O)C2O)cc1C` (stereo not given) it was 19.7%; in that of `N#CC(C#N)=CNc1cccc(Cl)c1`, 18.5%; in that of `COc1ccc(CC(C)SC(CC(=O)O)C(=O)O)cc1` (stereo not given), -8.2%.
Still for that read-out and setting: in the case of `O=C(O)C(O)c1c[nH]c2ccccc12` (stereo not given) it was -29.3%.
Regarding `CCc1cccc(C(C)C)c1NC(=O)C(=O)C1C(=O)Nc2ccccc2S1=O` (stereo not given), the growth inhibition was -29.1%.
Take `O=C1N=C2SC(=S)NC(=S)N2NC12c1ccccc1-c1ccccc12`: the growth inhibition was 19.6%.
Same read-out and setting: in the case of `O=C(COc1ccccc1)Nc1ccc(C(=O)O)cc1` it was 25.3%; in that of `O=S(=O)(O)C(O)C(F)(F)C(F)(F)C(F)(F)F` (stereo not given), 19.9%; in that of `CCN(CC)CCCn1c(-c2ccccc2)ccc1-c1ccccc1`, 18.4%.
On the same count and under the same terms, in the case of `O=C(CCCCCCCCC(=O)OCC1OC(n2cnc3c(=O)[nH]cnc32)C(O)C1O)OCC1OC(n2cnc3c(=O)[nH]cnc32)C(O)C1O` (stereo not given) it was -35.3%; in that of `C#CCN(CC#C)C(=O)C(=O)c1c[nH]c2ccc(OC)cc12`, 51%; in that of `COc1ccc2c(c1)CCN1CCc3ccccc3CC21` (stereo not given), 42.6%.
Still for that read-out and setting: in the case of `O=C(CCNC(=O)OCc1ccccc1)NC(Cc1ccccc1)C(=O)OCc1ccccc1` (stereo not given) it was 7.65%; in that of `Nc1[nH]n(-c2ccccc2)c(=O)c1/C=N/C(=S)NC1CCCCC1`, -67.9%.
Take `Fc1cccc(CSc2cnnc(SCc3cccc(F)c3)c2SCc2cccc(F)c2)c1`: the growth inhibition is -32%.
The same measure, in the same setting: next, `CC(C)=Cc1cc(-c2cc(C=C(C)C)[nH]n2)n[nH]1`: -11.9%; `CC(/C=C/c1ccccc1)=N\N=C(C)\C=C\c1ccccc1`: -23.4%; `Nc1cccc(CNC(=O)COc2ccc(Cl)cc2C(=O)O)c1`: 10.4%.
As for `CC(C)CCc1c(N)nc(N)[nH]c1=O`, the growth inhibition is 3.75%.
Same read-out and setting: next, `CN(C)CCC(=O)c1ccc(C(=O)CCN(C)C)cc1`: -21.2%; `Clc1ccccc1C1N2CCCCC2[C@@H]2c3[nH]c4ccccc4c3CCN12` (stereo not given in full): 2.4%; `N#Cc1c(-c2ccccc2)cc(-c2ccc(N)cc2)[nH]c1=O`: 20.3%.
On the same count and under the same terms, in the case of `S=C1Cc2c(-c3ccc(Br)cc3)cc(-c3ccccc3)nc2-c2ccccc2N1` it was 23.2%.
Same read-out and setting: in the case of `CSc1nc2nc[nH]c2c(=O)[nH]1` it was -3.65%; in that of `CCC(=O)CCN(CC)CC`, -40.4%.
Take `CC1(c2nc3ccccc3[nH]2)CCC(C(=O)O)C(C)(C)O1` (stereo not given): the growth inhibition is -32.9%.
As for `CCCCCCCCOCCS(=O)(=O)O`, the growth inhibition was 35.8%.
Still for that read-out and setting: next, `COc1ccc(/C=C2\CCCC(C(NO)c3ccc(OC)cc3)C2=NO)cc1` (stereo not given): 18.2%.

For the origin of these results see PubChem BioAssay (NCI).
